Vaccinia Venus: vaccinia inhibition (Venus reporter); Vaccinia virus Venus reporter expression, fluorescence; Potency, µM (top dose mostly 36.5 µM), for the others: top-dose activity change, negative = inhibition, hits mostly inhibitors; 330,000 compounds, 0.46% hits; AID 720580; calls by dose curve; tested in A549 cells; note: potency is the fitted concentration of half-maximal effect; nearly all actives have a fitted effect of over 30% in size
LASV entry inh: inhibitors of Lassa virus binding or cell entry; Lassa virus pseudotype entry inhibition, cell reporter; Potency, µM (doses to about 37.9 µM), inactives show at the top dose activity change, negative = inhibition, usual class: inhibitors; 300,000 compounds, 1.2% hits; AID 540256; calls by dose curve; tested in HEK293 cells; note: potency is the fitted concentration of half-maximal effect; nearly all actives have a fitted effect of over 50% in size
Vaccinia mCherry: vaccinia inhibition (mCherry reporter) | Vaccinia virus mCherry reporter infection, fluorescence | Potency, µM (titrated, usually from 36.5 µM), for inactives: top-dose activity change, negative = inhibition, usual class: inhibitors | 310,000 compounds, 0.63% hits; calls by dose curve; tested in A549 cells; note: potency is the fitted concentration of half-maximal effect; nearly all actives have a fitted effect of over 35% in size
HCV inhibitor: blocks hepatitis C virus; 340,000 compounds, 3.4% hits; Huh7.5.1 HCVcc-Cre infection, luciferase reporter, 44 h; Potency, µM (top dose mostly 41.8 µM), without a hit: at the highest dose activity change, negative = inhibition, hits mostly inhibitors; active = well fitted inhibition curve with a large enough effect; inconclusive = small, poorly fitted or top-dose-only effect, or another doubt; inactive = no such curve, though single readings can be large or run the other way; note: potency is the fitted concentration of half-maximal effect
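A cell-based infection assay in which seeded cells (1,000 per well) receive test compound after 4 h, are inoculated with HCVcc-Cre at approximately 0.5 moi, and are incubated 44 h before luminescence detection.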
HCMV inh: inhibitors of human cytomegalovirus; HFF cells, HCMV-luciferase reporter, 72 h; active compounds read low; activity change, negative = inhibition, % at 57.5 µM; 410,000 compounds, 4.5% hits; AID 1259415; in the data active = activity change below about -60%; inconclusive = no clear call, values can overlap the other calls; inactive = above about -39%
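Two-dose cell screen: HFF monolayers treated with compounds and infected with luciferase-expressing HCMV at 1 PFU/cell, 72 h at 37C, then lysed for luciferase measurement.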
Marburg entry inh: blocks Marburg virus binding to or entry into cells. Marburg virus pseudotyped entry inhibition, cell reporter. Potency, µM (titrated, usually from 37.8 µM), without a hit: at the top dose activity change, negative = inhibition, most hits filed as inhibitors. 300,000 compounds, 1.8% hits. AID 540276; calls by dose curve; tested in HEK293 cells; note: potency is the fitted concentration of half-maximal effect
Starred values were filed as active, the others as inactive; i = inactive; ? = inconclusive; · = not tested or not shown; [ ] = dose if it differs, or a comment. The list is not random: actives were taken first. Their share in the collection is about 7.8%. % is set by controls: 0 for no effect and ±100 for the full control effect.

SMILES | Vaccinia Venus | LASV entry inh | Vaccinia mCherry | HCV inhibitor | HCMV inh | Marburg entry inh
CCOC(=O)c1c(-c2ccc(OC)c(OC)c2)csc1NC(=O)c1ccc(C)cc1 | 1% | -15%[46.1 µM] | -11% | · | -6 | -2%[46.1 µM]
COc1ccc(Br)cc1CN(C)CC(=O)Nc1c(Cl)cccc1Cl | -12% | -15% | -14% | 6% | -61* | -5%
COC(=O)c1cc(=O)n(Cc2ccc(OC)c(OC)c2)c(=Nc2ccc(F)cc2)s1 | -4% | · | 2% | 11µM* | -36 | -7%
CCCCCCCCCCOC(=O)Cn1c(COc2ccc(OC)cc2)[n+](C)c2ccccc21 | 11µM* | ? | ? | ? | · | 3.2µM*
CCCCCCOC(=O)C(C#N)c1nc2ccccc2nc1N1CCOCC1 (stereo not given) | · | -20% | · | -6% | -38 | 3%
COc1cc2cc(CN(CCc3ccccc3C)C(=S)NCCCN3CCOCC3)c(=O)[nH]c2cc1OC | · | · | · | ? | -64* | ·
CN(C)S(=O)(=O)c1ccc(Cl)c(C(=O)Nc2cccc([N+](=O)[O-])c2)c1 | · | · | · | 11µM* | -65* | ·
Cc1cc(C(=O)CSc2cccc[n+]2[O-])c(C)n1-c1ccc(OC(F)F)cc1 | · | · | · | ? | -73* | ·
Cc1c(-c2cccc(NC(=O)Nc3ccc(Cl)cc3)c2)nc2ncccn12 | -16% | -22%[46.1 µM] | -19% | · | -86* | ·
Cc1nc(N2CCN(C)CC2)c2c(C)c(C(=O)Nc3ccc(C)c(F)c3)sc2n1 | · | 0% | · | 8.9µM* | 35 | ?
Cc1cccc(Cn2nc(C)n3c(cc4cc(C)ccc43)c2=O)c1 | -8% | -2%[46.1 µM] | -15% | · | 10 | 3%[46.1 µM]
O=C(CSc1n[nH]c(-c2ccccc2Cl)n1)NCc1ccc(F)cc1 | -14% | 13%[46.1 µM] | -6% | · | -3 | ·
Cc1c(C(=O)N2CCC(C)CC2)c(S(=O)(=O)Nc2ccc(OC(F)(F)F)cc2)c(C)n1C | -11% | -23%[46.1 µM] | -18% | · | ? | ·
COc1cc(NC(=O)C2CC(c3c(F)cccc3Cl)=NO2)cc(OC)c1OC (stereo not given) | -18% | -14%[46.1 µM] | -12% | 25µM* | -27 | ?
CC(=O)Nc1ccc(SC[C@H](Cc2ccccc2)N2CC[C@@H](N)CCC2=O)cc1 | -4% | · | -7% | · | · | ·
CC(=O)C1=C(C)NC(SCC(=O)c2ccc(C)cc2)=C(C#N)C1c1ccco1 (stereo not given) | · | · | · | 7.1µM* | · | ·
CC(C)Cn1c(N)c(C(=O)COC(=O)c2c(F)cccc2F)c(=O)n(C)c1=O | · | · | · | -30% | -30 | ·
CCc1ccc(S(=O)(=O)NCc2cccs2)cc1 | -11% | 5% | i | 5% | -66* | -7%
CCCCCCc1cc2cc(-c3nnc(-c4ccccc4O)o3)c(=O)oc2cc1O | -3% | -1% | -8% | ? | -104* | 19%
COc1ccc(/C=N/NC(=O)c2ccncc2)c(OC)c1 | · | · | · | -8% | 31 | ·
Cc1[nH]n2c(=O)cc(C(C)(C)C)nc2c1-c1ccccc1 | ? | 10µM* | 10µM* | 10µM* | -62* | ?
COc1ccc(-c2nnc(C3CCN(S(=O)(=O)c4ccc(C)c(C)c4)CC3)o2)cc1 | -20% | -19%[46.1 µM] | -22% | · | 20 | 9%[46.1 µM]
O=[N+]([O-])c1ccc(-c2csc(N3CCCCCC3)n2)cc1 | -9% | ? | i | -22% | -24 | -6%
Cn1c(C(=O)NCC2CCCO2)cc2oc3ccccc3c21 (stereo not given) | -20% | ? | · | ? | 33 | ?
COc1ccc(C2=NNC(=Nc3cc(S(=O)(=O)N(C)C)ccc3C)SC2)c(OC)c1 | · | · | · | 13µM* | -98* | ·
SMILES | Vaccinia Venus | LASV entry inh | Vaccinia mCherry | HCV inhibitor | HCMV inh | Marburg entry inh
O=C(CSc1nc(-c2ccccc2)cn1-c1ccccc1F)Nc1ccc(F)cc1 | -10% | ? | -14% | · | -12 | ·
C/C=C/c1ccc(OCC(=O)Nc2cc(S(=O)(=O)N3CCOCC3)ccc2N2CCCC2)c(OC)c1 | -28% | ? | -19% | 10µM* | ? | ?
O=C(C[n+]1ccccc1)N/N=C/c1cc(Br)ccc1F | -1% | 15% | -5% | 4% | -99* | 0%
CN(CC1COc2ccccc2O1)c1nc(-c2cccnc2)nc2ccccc12 (stereo not given) | -15% | ? | ? | 11µM* | -17 | 2.6µM*
COc1cccc2c1OC[C@@H](CO)[C@H]2N(C)C(=O)Nc1ccccc1 | · | -16% | · | 4% | -13 | 4%
CCn1ccc2c(OCC(=O)Nc3ccc(C(C)=O)cc3)cccc2c1=O | -6% | -1%[46.1 µM] | -5% | · | 8 | ·
O=C1CCC[C@H]2[C@@H](Cc3ccccc3)[C@H](NCc3ccccc3)CC[C@]23CCCN13 | · | · | · | · | -9 | ·
Cc1cc(=O)c2cc(Cl)ccc2[nH]1 | -15% | · | -11% | -12%[8.37 µM] | -63* | ·
CNC[C@H](O)c1ccc(O)c(O)c1 | -12% | -1% | -6% | 12% | 22 | 4%
COc1cccc2c1O/C(=N\O)C(C(=O)Nc1ccc(C)cc1)C2 (stereo not given) | · | · | · | ? | -60* | ·
O=C1COCc2cc(-c3cccnc3)ccc2N1Cc1ccc2c(c1)OCO2 | · | · | · | · | -10 | ·
O=C(Nc1ccc(Br)cc1)c1cccc(N2C(=O)C3C4CCC(C4)C3C2=O)c1 (stereo not given) | -24% | ? | -26% | 25µM* | -81* | ?
NC(=O)CC(NC(=O)Cc1ccc(Br)cc1)c1ccc(NCC2CC2)c([N+](=O)[O-])c1 (stereo not given) | -22% | · | -11% | 19% | 6 | ·
COc1ccc(O)c(/C=N/NC(=O)c2ccc(CSc3nc(C)cc(C)n3)cc2)c1 | ? | ? | 8.9µM* | 5.6µM* | -90* | ?
CCOc1cc(/C=N\Nc2nc(Nc3ccccc3)nc(N3CCOCC3)n2)ccc1OC(=O)c1ccco1 | ? | ? | ? | ? | -5 | 3.3µM*
COc1cccc(-c2c(-c3cc(OC)cc(OC)c3)n(C)c3ccc(-c4cnc(N5CCOCC5)nc4)cc23)c1 | ? | · | -9% | 4% | -65* | ·
CCN(CC)S(=O)(=O)c1cccc(C(=O)Nc2ccc(S(=O)(=O)NC3=NCCCCC3)cc2)c1 | -24% | -10%[46.1 µM] | -13% | 6% | -62* | -27%
COc1cccc(C(NC(C)=O)c2ccc3cccnc3c2O)c1 (stereo not given) | ? | ? | ? | 4.5µM* | -99* | ?
CN(c1ccccc1)S(=O)(=O)c1ccc(C(=O)Nc2nnc(C3CC3)o2)cc1 | -9% | · | i | 11% | -29 | ·

High-throughput results from PubChem.
